For the assay, the target named is T1, Methionyl-tRNA synthetase, putative (Leishmania donovani (strain BPK282A1)) (UniProt E9BF75).
T1 sequence (whole entry): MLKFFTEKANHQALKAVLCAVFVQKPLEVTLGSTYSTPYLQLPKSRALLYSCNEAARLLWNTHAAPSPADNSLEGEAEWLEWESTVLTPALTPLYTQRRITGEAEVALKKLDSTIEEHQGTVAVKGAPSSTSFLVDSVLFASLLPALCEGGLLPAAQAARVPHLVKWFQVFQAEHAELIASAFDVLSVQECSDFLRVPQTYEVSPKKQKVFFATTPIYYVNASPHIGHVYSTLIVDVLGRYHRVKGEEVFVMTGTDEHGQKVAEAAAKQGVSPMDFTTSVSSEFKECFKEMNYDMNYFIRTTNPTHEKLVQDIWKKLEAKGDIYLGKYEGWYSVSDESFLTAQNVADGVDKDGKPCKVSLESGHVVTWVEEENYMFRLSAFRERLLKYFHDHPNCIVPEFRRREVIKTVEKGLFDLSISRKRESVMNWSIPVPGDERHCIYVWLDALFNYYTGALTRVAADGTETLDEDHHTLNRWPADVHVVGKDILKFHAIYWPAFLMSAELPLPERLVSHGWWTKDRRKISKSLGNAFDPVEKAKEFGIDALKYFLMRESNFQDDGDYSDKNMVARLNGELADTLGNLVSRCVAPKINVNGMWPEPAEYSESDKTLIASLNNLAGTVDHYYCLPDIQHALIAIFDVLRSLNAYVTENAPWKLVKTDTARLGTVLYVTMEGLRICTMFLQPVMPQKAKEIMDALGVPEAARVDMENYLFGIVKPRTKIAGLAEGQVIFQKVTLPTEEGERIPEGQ
The assay is described as follows: Leishmania donovani Methionine tRNA synthetase (LdMetRS):v7. Dose response assay. The format is functional. On the set-up: conc 80 nM, time 150 minutes.

Under “MAX_EFFECT 27.40740741”, `Cn1ncc2c(N3CCCCC3)nc(Nc3ccccc3)nc21` registered a PXC50 of under 4.
Take `Cc1cc(C)n(C2=NC(NCCC(C)C)c3c(sc4c3CCCC4)N2)n1` (stereo not drawn): the PXC50 reads like this: (MAX_EFFECT 4.798464491) under 4; (MAX_EFFECT 13.23763955) under 4.
Turning to `Cc1sc2nc(CCN)nc(N3CC(N4CCCCC4)C3)c2c1C`, the PXC50 was under 4 (MAX_EFFECT 21.14882507) and under 4 (MAX_EFFECT 25.06527415).
Molecule `CC(C)C[C@@H](COc1cccc(F)c1Oc1ccc(Cl)cc1)N(C)C` came in with a PXC50 (MAX_EFFECT 6.418219462) of under 4 and a PXC50 (MAX_EFFECT 11.30063966) of under 4.
On to `CCc1nc(N2CCN(c3ncccn3)CC2)c2cc(CC)sc2n1`, for which the PXC50 is, setting by setting: (MAX_EFFECT 23.46666667) under 4; (MAX_EFFECT 25.3968254) under 4.
Consider `CC(=O)N1CCN(CC2OB(O)c3ccccc32)CC1` (stereo not drawn), for which the PXC50 by setting is: (MAX_EFFECT 12.26415094) under 4; (MAX_EFFECT 15.06849315) under 4.
On to `Cc1nc2c(-c3nc(-c4ccccc4N)n[nH]3)cccn2c1C`, for which the PXC50 by setting is: (MAX_EFFECT 15.34883721) under 4; (MAX_EFFECT 20.27972028) under 4.
Regarding `NS(=O)(=O)c1cccnc1Nc1ccc(F)cc1`, the PXC50 (MAX_EFFECT 1.518026565) is under 4.
As to `CCc1nc(N2CCCC(C)C2)c2c3c(sc2n1)CCC3` (stereo not drawn), the PXC50 is 4.17 (BOTTOM 6.332749468, HILLSLOPE 1.241583482, MAX_EFFECT 50.25125628, TOP 77.91036355) and under 4 (MAX_EFFECT 49.87714988).
As to `O=C(c1c[nH]cn1)N1CCC(F)(F)C2(CCN(c3cnccn3)C2)C1` (stereo not drawn), the PXC50 was under 4 (MAX_EFFECT 1.584507042) and under 4 (MAX_EFFECT 3.800475059).
Turning to `Cc1nc(NCCO)c2c3c(sc2n1)CCC3`, the PXC50 is, setting by setting: (MAX_EFFECT 6.632653061) under 4; (MAX_EFFECT 7.828282828) under 4.
`Cc1nc(N(C)CC(=O)Nc2cc(C)on2)c2c3c(sc2n1)CCC3`: the PXC50 was under 4 (MAX_EFFECT 9.844559585) and under 4 (MAX_EFFECT 10.63829787).
For `Cc1ncc(CNc2cnccc2CO)s1`, the PXC50 was under 4 (MAX_EFFECT 4.225352113) and under 4 (MAX_EFFECT 9.814814815).
As to `Cc1nc(N2CCC3(CC2)OCCO3)c2c(-c3cccs3)csc2n1`, the PXC50 by setting is: (MAX_EFFECT 10.43256997) under 4; (MAX_EFFECT 13.35012594) under 4.
Regarding `Cc1nc(N2CCCCCC2)c2ccsc2n1`, the PXC50 by setting is: (MAX_EFFECT 9.6) under 4; (MAX_EFFECT 10.05291005) under 4.
As to `C[C@H](CO)Nc1ccnc(Cl)n1`, under “MAX_EFFECT 5.046728972”, the PXC50 was under 4.
Take `Cn1cc(CN2CCC(F)(F)C3(CCN(c4cccnc4)C3)C2)cn1` (stereo not drawn): the PXC50 was under 4 (MAX_EFFECT 3.888888889) and under 4 (MAX_EFFECT 8.450704225).
`Cc1nc(NCc2ccccn2)c2cc(C)sc2n1`: the PXC50 is, setting by setting: (MAX_EFFECT 3.015075377) under 4; (MAX_EFFECT 6.633906634) under 4.
For the molecule `Nc1noc2ccc(-c3cnc4ccc(NCC5CC5)nn34)cc12`, the PXC50 reads like this: (MAX_EFFECT 32.56997455) under 4; (MAX_EFFECT 37.71929825) under 4.
As for `O=C1CN(c2nc(-c3cccs3)nc3sc4c(c23)CCCC4)CCN1`, the PXC50 runs as follows: (MAX_EFFECT 29.33333333) under 4; (MAX_EFFECT 31.74603175) under 4.
Take `CCNc1cc(-c2ccccn2)nc(Nc2ccc(F)cc2)n1`: the PXC50 (MAX_EFFECT 11.72707889) is under 4 and the PXC50 (MAX_EFFECT 12.21532091) is under 4.
As to `Cc1cc(C)n(-c2nc(NCC(C)(C)O)c3c4c(sc3n2)CCCC4)n1`, the PXC50 reads like this: (MAX_EFFECT 11.97916667) under 4; (MAX_EFFECT 40.35087719) under 4.
For the setting “MAX_EFFECT 16.2962963”, `c1ccc(-c2nc(N3CCOCC3)c3sccc3n2)cc1` returned a PXC50 of under 4.
Consider `Cn1cc(CN2CCC(F)(F)C3(CCN(c4ccccn4)C3)C2)cn1` (stereo not drawn), for which the PXC50 was under 4 (MAX_EFFECT 6.802721088) and under 4 (MAX_EFFECT 8.971962617).
Consider `CC(C)(CN)COc1cccc(F)c1Oc1ccc(Cl)cc1`, for which the PXC50 is under 4 (MAX_EFFECT 16.84434968) and under 4 (MAX_EFFECT 20.08281573).
Regarding `O=c1cc(NCCCNC2CCOc3c(I)cc(Cl)cc32)[nH]c2ccccc12` (stereo not drawn), the PXC50 was 5.24 (BOTTOM 0.0, HILLSLOPE 1.492515979, MAX_EFFECT 100.0, TOP 105.2364851) and 5.22 (BOTTOM 6.728264836, HILLSLOPE 2.160741468, MAX_EFFECT 100.4651163, TOP 100.3878671).
Molecule `CN(c1nc(NCCO)c2cnn(C)c2n1)C1CCS(=O)(=O)C1` (stereo not drawn) returned a PXC50 (MAX_EFFECT 9.248554913) of under 4.
The molecule `COCCNc1nc(CN2CCOCC2)nc2sc3c(c12)CCCC3` registered a PXC50 (MAX_EFFECT -0.877192982) of under 4 and a PXC50 (MAX_EFFECT -1.5625) of under 4.
Turning to `OB1OC(CN2CCOCC2)c2ccccc21` (stereo not drawn), the PXC50 runs as follows: (MAX_EFFECT 9.245283019) under 4; (MAX_EFFECT 9.589041096) under 4.
Molecule `Cn1ncc2c(NC3CCOC3)nc(Nc3ccc(F)c(F)c3)nc21` (stereo not drawn) showed a PXC50 (BOTTOM 7.395126545, HILLSLOPE 0.941646955, MAX_EFFECT 86.79245283, TOP 90.65244752) of 5.1.
`Cc1nc(NCCN2CCNC2=O)c2ccsc2n1`: the PXC50 (MAX_EFFECT 8.533333333) was under 4 and the PXC50 (MAX_EFFECT 11.11111111) was under 4.
`Cc1cc(CNc2cc(Cl)cc(Cl)c2)no1` had a PXC50 (MAX_EFFECT 7.456978967) of under 2.7.
Take `CCn1c(NC(=O)Nc2ccccc2C)nc2ccccc21`: the PXC50 (MAX_EFFECT 7.777777778) was under 4.
